Source: PubChem BioAssay
This is one part of a sample in which hits are shown more often than they occur.
RE007 growth inh: less growth of the S. pombe RE007 Vpr strain; AID 651644; S. pombe RE007 Vpr strain, BacTiter-Glo ATP luminescence, 24 h; 0.21% of 360,000 active; Potency, µM (doses to about 92.2 µM), for inactives: at the top dose activity change, negative = less growth, actives largely listed as inhibitors; active = well fitted falling curve with a large enough effect; inconclusive = small, poorly fitted or top-dose-only effect; inactive = no such curve, though single readings can be large or run the other way; also: potency is read from the fitted curve at half-maximal effect; % is scaled to controls: 0 for no effect and ±100 for the full control effect; nearly all actives have a fitted effect of over 50% in size
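Fission yeast strain RE007, carrying one chromosomally integrated HIV-1 vpr copy, was seeded at OD 0.01 in PMG+AL medium with 23 nL pinned compound. After 24 h at 30 °C and 99% humidity, viability was read by BacTiter-Glo luminescence.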
FBPA Giardia inh: inhibitors of Giardia lamblia fructose-1,6-bisphosphate aldolase; purified Giardia FBPA; Potency, µM (series often up to 59.6 µM), inactives show top-dose activity, negative = inhibition, hits mostly inhibitors; 0.71% of 290,000 active; also: potency is read from the fitted curve at half-maximal effect; % is scaled to controls: 0 for no effect and ±100 for the full control effect; nearly all actives have a fitted effect of over 55% in size
Target sequence (A8B2U2 whole entry, looked up): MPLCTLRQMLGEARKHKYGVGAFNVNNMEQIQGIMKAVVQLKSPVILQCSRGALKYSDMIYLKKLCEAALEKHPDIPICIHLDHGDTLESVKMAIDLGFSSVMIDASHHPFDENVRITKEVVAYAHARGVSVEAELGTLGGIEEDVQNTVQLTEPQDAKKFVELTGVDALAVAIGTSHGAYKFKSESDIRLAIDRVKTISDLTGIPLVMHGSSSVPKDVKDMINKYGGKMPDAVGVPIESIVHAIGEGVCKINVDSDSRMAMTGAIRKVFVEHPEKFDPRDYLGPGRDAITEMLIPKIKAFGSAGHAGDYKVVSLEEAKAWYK
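40 nM FBPA preincubated 10 min at RT with compound (up to 57.5 uM final), then substrate plus GAPDH/TPI/NAD/arsenate coupling and diaphorase/resazurin added. Fluorescence read after 20 min at RT, 525/598 nm.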
LmPK inhibitor: LmPK (Leishmania mexicana) enzyme inhibition | purified LmPK, Kinase-Glo ATP luminescence, 1 h | Potency, µM (top dose mostly 57.5 µM), inactives show at the top dose activity change, negative = inhibition, hits mostly inhibitors | Q27686 | 0.37% of 290,000 active; also: potency is read from the fitted curve at half-maximal effect; % is scaled to controls: 0 for no effect and ±100 for the full control effect
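In 50 mM imidazole pH 7.2 with 7 mM MgCl2, LmPK (0.1 nM) turned over PEP (0.5 mM) and ADP (0.1 mM) for 1 h at room temperature. Luciferase read-out of ATP.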
TbPYK inhibitor: inhibitors of Trypanosoma brucei pyruvate kinase | Potency, µM (highest dose often 76.8 µM), inactives show at the highest dose activity, negative = inhibition, hits mostly inhibitors | AID 624173 | Q57TT1 | 0.12% of 410,000 active | TbPYK enzyme, Kinase-Glo Plus ATP luminescence, 45 min; also: potency is read from the fitted curve at half-maximal effect; % is scaled to controls: 0 for no effect and ±100 for the full control effect; nearly all actives have a fitted effect of over 50% in size
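Screened from lowest to highest concentration, compounds were pinned into TbPYK/substrate mixtures, and ADP (130 uM final) was added. Plates sat at room temperature for 45 min prior to Kinase-Glo Plus detection by luminescence.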
Shiga inhibitor: Shiga toxin inhibition; inhibition, % at 38.7 µM; Vero cells, Shiga toxin protein synthesis inhibition reporter; 9.2% of 290,000 active; in the data active = inhibition mostly above about 28%, no sharp cut-off; inactive = mostly below about 43%; also: 0% is about no effect
Cycloheximide cs: counter-screen hit for Shiga toxin inhibitors, cycloheximide | cell reporter, cycloheximide protein synthesis inhibition counterscreen | AID 2314 | max response, % | 12% of 300,000 active; in the data active = max response mostly above about 13%, no sharp cut-off; inactive = mostly below about 14%; also: read at 38.3 µM for the half of the compounds with a filed dose; 0% is about no effect
Active calls of the source: *; ? = inconclusive; nt = not tested or not shown; [ ] = dose if it differs, or a comment. Unless noted, calls follow the shape of the dose curve; as a rule, active = well fitted curve in the direction sought with a large enough effect; inconclusive = small, poorly fitted or top-dose-only effect, or another doubt; inactive = no such curve, though single readings can be large; an effect the other way counts as inactive or inconclusive.

SMILES	RE007 growth inh	FBPA Giardia inh	LmPK inhibitor	TbPYK inhibitor	Shiga inhibitor	Cycloheximide cs
O=C(CSc1ncnc2nc[nH]c12)c1ccccc1	-13%	-3%	-22%	-20%	100*	35*
COc1ccc(F)cc1S(=O)(=O)NCCc1sc2nc(-c3ccc(F)cc3)nn2c1C	nt	nt	nt	4%	nt	nt
COC(=O)c1ccc(CSc2nc3ccccc3[nH]2)o1	1%	-5%	-2%	-10%	10	11*
O=c1c2cn[nH]c2nc(SCc2cc(=O)n3cc(Br)ccc3n2)n1-c1ccc(Br)cc1	-5%	-1%	15%	8%	26	22*
O=C(NCc1cccc(Cl)c1)c1ccc2c(Cl)c3c(nc2c1)CCCC3	nt	nt	nt	-5%	nt	nt
Clc1ccc(/C=C/c2nc3ccccc3[nH]2)c(Cl)c1	25µM*	-7%	14µM*	4%	15	-1
Cc1ccc(NCCC(=O)c2cccc([N+](=O)[O-])c2)cc1	5.6µM*	-1%	-6%	-15%	19*	29*
CCCCN1C(=O)N(c2nnc(C(C)(C)C)s2)C(O)C1c1ccc(C)cc1 (centres undefined)	4%	-6%	-2%	-3%	30	17*
O=C1CSC(c2ccccc2)N1Cc1ccccn1 (centres undefined)	1%	17%	5%	-3%	-3	2
CCOC(=O)c1cnc(SCC)[nH]c1=O	17%	-22%	-1%	4%	-6	-3
Cc1ccc(OCC(=O)c2cc(C)n(-c3ccccc3)c2C)c([N+](=O)[O-])n1	-6%	-17%	-2%	-15%	64*	46*
CCOC(=O)C1(CCc2ccccc2)CCN(C(=O)C2CCCO2)CC1 (centres undefined)	14%	2%	2%	6%	3	13
CC1CN(C(=O)/C=C/c2ccc3c(c2)OCO3)CC(C)O1 (centres undefined)	9%	-7%	3%	-2%	11	1
Cc1c(-c2ccccc2)nc(-c2ccccc2)[nH]c1=O	2%	9%	-2%	27%	-3	0
COc1ccc(Oc2nnnn2-c2ccccc2)cc1	-8%	7%	-4%	-6%	31*	32*
Cc1nc2ccc(S(=O)(=O)CCC(=O)Nc3ccc(Cl)cc3)cc2s1	nt	nt	nt	-4%	nt	nt
CCc1ccc(C(=O)c2cn(CC(=O)NCCc3ccccc3)c3nc(C)ccc3c2=O)cc1	nt	nt	nt	5%	nt	nt
COc1ccccc1NC(=O)C(=O)N/N=C/c1cccs1	-9%	8%	-23%	-8%	99*	38*
COc1ccc2oc(=O)c(C(=O)NCCc3c(C)[nH]c4ccc(Br)cc34)cc2c1	nt	nt	nt	-9%	nt	nt
CCC(=O)NCCc1nc2cc(NC(=O)c3cccc(Br)c3)ccc2n1C	nt	nt	nt	0%	nt	nt
Cc1noc(C)c1C(=O)N1CCC2(CCCN(c3ncccn3)C2)CC1	nt	-2%	nt	-1%	nt	nt
O=C(Cn1cc(S(=O)(=O)Cc2ccc(F)cc2)c2ccccc21)NCc1ccccc1Cl	nt	nt	nt	3%[15.4 µM]	nt	nt
COc1cccc(CNc2cc(C)ccn2)c1O	-10%	7%	-6%	-10%	51*	39*
CCOC(=O)N1CCN(C(=O)c2ccc(OCC)cc2)CC1	22%	-20%	0%	0%	-3	-6
COc1cccc(N=Cc2c(O)c3ccccc3oc2=O)c1	-17%	-13%	1%	-8%	35	21*
SMILES	RE007 growth inh	FBPA Giardia inh	LmPK inhibitor	TbPYK inhibitor	Shiga inhibitor	Cycloheximide cs
Cc1ccc(C(=O)NCc2ccc3c(c2)OCO3)cc1C	nt	8%	-2%	2%	55*	35*
O=C(CCc1ccccc1)Nc1nccs1	-5%	2%	7%	6%	nt	20*
Cc1cccc(CC(=O)N2CC(=O)Nc3ccc(C)cc3C2c2ccc(F)cc2)c1 (centres undefined)	nt	nt	nt	5%	nt	nt
COc1cccc(OCc2cc(/C=N/Nc3ccc(C(=O)O)cc3)ccc2OC)c1	-6%	-5%	3%	-11%	53*	41*
CC/C(C)=N/NC(=S)NCc1ccco1	1%	?	-3%	-3%	-4	-2
Cc1ccc(NCc2ccccc2F)cc1	-18%	-10%	-5%	-3%	29*	9
CCOc1ccc(C(=O)NC(=S)Nc2cccnc2)cc1	-9%	?	-4%	-3%	0	30*
CC(NC(=O)c1ccncc1)c1ccccc1 (centres undefined)	1%	5%	0%	-5%	nt	-5
C=CCOC(=O)N[C@H](c1ccccc1)C(C(C)=O)C(C)=O	nt	0%	nt	nt	nt	nt
c1ccc2nc(-c3nccs3)ccc2c1	-7%	-5%	-11%	-19%	96*	28*
O=C/C(=C\Nc1ccc(Br)cc1)c1nc2ccccc2o1	-10%	-25%	5%	5%	4	-4
COc1ccc(Cc2nc(-c3cccc(C)c3)no2)cc1	-16%	0%	-3%	-2%	112*	52*
Cc1ccccc1-n1c(-c2ccco2)n[nH]c1=S	-14%	-22%	?	?	-8	-5
O=C(/C=C/c1cccc([N+](=O)[O-])c1)NC1CC2CCC1C2 (centres undefined)	1%	-12%	0%	-10%	34	19*
COCC(=O)N1CCC2(CC1)CCN(c1cccc(-c3ccccc3)c1)CC2	nt	2%	nt	0%	nt	nt
C=C(C)[C@H]1CC[C@]2(CO)CC[C@]3(C)[C@@H](CC[C@H]4[C@@]5(C)CC[C@@H](O)C(C)(C)[C@@H]5CC[C@@]43C)[C@H]12	nt	-2%[21.7 µM]	nt	nt	nt	nt
Cc1ccsc1/C=N/NC(=O)Cc1cccn1C	-12%	2%	2%	-21%	50	21*
Cc1ccccc1Nc1c(-c2ccc(N3CCOCC3)cc2)nc2ccc(Br)cn12	nt	nt	nt	2%	nt	nt
Cc1ccc(-n2ncc(C(=O)NCCN3CCc4ccccc4C3)c2C2CCN(C(=O)OC(C)(C)C)CC2)cc1	nt	nt	nt	-12%[15.4 µM]	nt	nt
Cc1cc(C)nc(/N=C(\N)N2CCc3ccccc32)n1	-18%	11%	11%	-11%	88*	33*
Cc1nn(-c2ccccc2)c(C)c1C(=O)Oc1ccccc1	7%	-7%	3%	-12%	59*	36*
O=C(CSCCSCC(=O)c1ccco1)c1ccco1	nt	?	11%	nt	49	13*
Cc1ccc(NS(=O)(=O)c2c(C)nc3sc(C)c(C)n3c2=O)cc1F	nt	nt	nt	2%	nt	nt
Cc1cc2c(s1)c1cnn(Cc3ccc(Cl)cc3)c(=O)c1n2C	nt	nt	nt	nt	-12	-10
CC(C)c1ccc(NC(=O)N2CCOCC2)cc1	-2%	2%	-10%	3%	62*	39*
CN(C=O)c1cc([N+](=O)[O-])ccc1OCc1ccccc1	-4%	nt	nt	0%	nt	nt
Cn1ccnc1SCC(=O)c1cccc(C(F)(F)F)c1	-4%	11%	3%	-10%	72*	26*
